Screening results: PubChem, National Center for Advancing Translational Sciences (NCATS)
An excerpt weighted towards active compounds, which were near 4.2% of everything screened.
PLK1 PBD inh: qHTS for Inhibitors of PLK1-PDB (polo-like kinase 1 - polo-box domain): Primary Screen | AID 720504, 2013 | Potency, µM, most hits filed as inhibitors | actives 2.8% (n = 360,000) | Plk1 PBD binding of FITC phosphopeptide, fluorescence polarization | Serine/threonine-protein kinase PLK1 (Homo sapiens), P53350; also: series mostly up to about 57 µM; nearly all actives have a fitted effect of over 65% in size
VDR inh: Inhibitors of the vitamin D receptor (VDR): qHTS; actives 0.93% (n = 400,000); VDR-SRC2-3 peptide fluorescence polarization, 2 h; Potency, µM, most hits filed as inhibitors; AID 504847, 2011; Vitamin D3 receptor (Homo sapiens), P11473
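Signal is fluorescence polarization, reporting how far test compounds block the interaction of VDR with the SRC2-3 coregulator peptide after a 2 h room-temperature incubation.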
Sfp PPTase inh: qHTS Assay for Inhibitors of Bacillus subtilis Sfp phosphopantetheinyl transferase (PPTase); 4'-phosphopantetheinyl transferase ffp (Bacillus subtilis), Q9F4F7; Biochemical Sfp PPTase activity, qHTS; Potency, µM, usual class: inhibitors; actives 3.5% (n = 310,000);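 also: the enzyme is Sfp with the accession as filed and its product quenches rhodamine fluorescence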
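Reaction rates are the 30-min fluorescence difference (ex 525, em 598 nm) in wells containing 15 nM Sfp, 5 uM rhodamine-CoA and 12.5 uM BHQ-2-YbbR at pH 7.6 with 10 mM MgCl2.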
12-LOX inh: Primary qHTS assay for inhibitors of human arachidonate 12S-lipoxygenase (ALOX12): Round 2; Potency, µM (highest dose often 108 µM), hits mostly inhibitors; purified 12hLO, xylenol orange hydroperoxide absorbance; actives 1.1% (n = 580,000)
Target sequence (P18054 whole entry, looked up): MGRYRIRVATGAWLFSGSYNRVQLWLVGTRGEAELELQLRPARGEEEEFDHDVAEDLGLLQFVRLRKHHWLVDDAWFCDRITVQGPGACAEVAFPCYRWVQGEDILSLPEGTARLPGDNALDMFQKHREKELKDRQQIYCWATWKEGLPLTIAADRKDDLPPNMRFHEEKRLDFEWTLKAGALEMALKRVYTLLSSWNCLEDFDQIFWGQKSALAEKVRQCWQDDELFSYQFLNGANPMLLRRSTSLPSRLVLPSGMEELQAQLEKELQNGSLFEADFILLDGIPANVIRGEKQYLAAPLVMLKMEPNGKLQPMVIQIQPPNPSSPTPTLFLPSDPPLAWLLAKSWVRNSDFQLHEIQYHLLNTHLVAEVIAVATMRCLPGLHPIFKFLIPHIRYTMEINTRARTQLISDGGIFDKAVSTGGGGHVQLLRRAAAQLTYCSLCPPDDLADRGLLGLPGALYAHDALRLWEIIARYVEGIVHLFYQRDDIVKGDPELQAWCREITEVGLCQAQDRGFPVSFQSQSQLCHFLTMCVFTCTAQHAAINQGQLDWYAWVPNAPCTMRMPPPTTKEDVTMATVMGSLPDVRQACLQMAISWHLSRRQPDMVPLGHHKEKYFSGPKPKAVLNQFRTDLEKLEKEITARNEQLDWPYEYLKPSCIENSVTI
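Purified human 12hLO (150 nM final) in 25 mM Hepes, 0.01% Triton X-100, pH 7.0 was preincubated 15 min at room temperature with compound. Then 40 uM arachidonic acid was added, 30 min. Hydroperoxide was read by Fe-XO absorbance ratio 573/405 nm.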
Of the large screens only hits and unclear results are named; the others gave an inactive call; ! = not active in a repeat. Calls follow the shape of the dose curve; as a rule, active = well fitted curve in the direction sought with a large enough effect; inconclusive = small, poorly fitted or top-dose-only effect, or another doubt; inactive = no such curve, though single readings can be large; an effect the other way counts as inactive or inconclusive.

Nc1ccccc1SC1=CS(=O)(=O)c2ccccc21	none (no result: PLK1 PBD inh, VDR inh, Sfp PPTase inh)
COc1ccc(OC)c(-n2c(CN3CCC(C(N)=O)CC3)nc3ccccc3c2=O)c1	Sfp PPTase inh 35.5µM
CC(=O)c1cc2c(cc1NC(=O)CCC1CCCC1)OCO2	none (no result: PLK1 PBD inh, VDR inh)
FC(F)(F)c1nc(=S)c2ccccc2[nH]1	PLK1 PBD inh 21.2µM, VDR inh inconclusive, Sfp PPTase inh 20µM, 12-LOX inh 28.2µM
Cc1ccsc1/C=C/c1ccc2cccc(O)c2n1	Sfp PPTase inh 50.1µM
COc1ccccc1-c1cncnc1-n1ccnc1	12-LOX inh 25µM (no result: PLK1 PBD inh)
Cc1nc(SCCc2nc3ccccc3[nH]2)c2oc3ccccc3c2n1	12-LOX inh 14µM (no result: PLK1 PBD inh, Sfp PPTase inh)
Cc1ccc(Oc2ccc(Cl)cc2NC(=O)Cn2cnc3c2c(=O)n(C)c(=O)n3C)cc1	none (no result: PLK1 PBD inh, VDR inh, Sfp PPTase inh)
Cc1cc(C(=O)OCC(=O)NC(C)C)c2ccccc2n1	PLK1 PBD inh 12µM, VDR inh inconclusive
CCCC1CCC(C2=N/C(=C\c3ccc(OC)c(OC)c3)C(=O)O2)CC1 (stereo not given)	12-LOX inh inconclusive
COc1cccc(/C=C(/C#N)C(=O)c2c(Cl)cccc2Cl)c1	12-LOX inh 7.1µM (no result: PLK1 PBD inh, VDR inh, Sfp PPTase inh)
COc1ccccc1N(CC(=O)N(C)Cc1ccccc1)S(=O)(=O)c1cccs1	none (no result: Sfp PPTase inh)
CCCC(c1nnnn1CCOC)N(Cc1cc2cc(C)c(C)cc2[nH]c1=O)CC1CCCO1 (stereo not given)	Sfp PPTase inh 10µM, 12-LOX inh inconclusive
CCCN(CCC)CCNC(=O)c1cc2c(=O)n(C)c3ccccc3c2n1C	PLK1 PBD inh 18.9µM
Oc1ccc(CN2CCN(c3ccccc3)CC2)c2cccnc12	none (no result: 12-LOX inh)
CN(C)c1ccc(C=C(C#N)C(=O)c2ccccc2)cc1Br	PLK1 PBD inh 0.84µM, 12-LOX inh inconclusive (no result: VDR inh, Sfp PPTase inh)
COc1cc2[nH]c(=S)nc(Nc3ccc(NC(C)=O)cc3)c2cc1OC	PLK1 PBD inh 29.9µM, VDR inh inconclusive
COC(=O)N/N=C/c1cccs1	none
CCn1c2ccccc2c2n[nH]c(=S)nc21	PLK1 PBD inh inconclusive, Sfp PPTase inh 50µM
FC(F)(F)c1ccccc1NC(=S)Nc1cccc2cnccc12	PLK1 PBD inh 29.9µM, Sfp PPTase inh 20µM
COCCSc1ccccc1C(=O)Nc1nccs1	12-LOX inh 14µM
CC(=O)c1sc2nc(-c3cccs3)ccc2c1N	Sfp PPTase inh 50.1µM, 12-LOX inh inconclusive
CCCn1nnc(NC(=S)NC(=O)/C=C/c2ccco2)n1	Sfp PPTase inh 56µM, 12-LOX inh inconclusive
CCc1ccc(/C=N/n2c(COc3ccccc3)n[nH]c2=S)cc1	PLK1 PBD inh inconclusive, 12-LOX inh inconclusive
COc1ccc(CN(Cc2cc3cccc(C)c3[nH]c2=O)C(=O)N(C)C)cc1	none
O=C(/C=C/c1ccc(-c2ccc(Cl)cc2Cl)o1)c1ccccc1	12-LOX inh 1.6µM (no result: PLK1 PBD inh, VDR inh, Sfp PPTase inh)
CCOc1ccc(NC(=O)CC2C(=O)N(c3ccccc3)C(=O)N2Cc2ccco2)cc1 (stereo not given)	none
CC(=O)c1ccc(OCC(O)CN2CCN(Cc3ccc4c(c3)OCO4)CC2)cc1 (stereo not given)	PLK1 PBD inh 26.7µM, VDR inh inconclusive, Sfp PPTase inh 89.1µM!
Cc1ccc2c(c1)cc(CN(Cc1cccnc1)C(=O)NCc1ccccc1)c1nnnn12	none
O=C1/C(=C/c2ccc(O)cc2)SC(=S)N1Cc1cccnc1	none
COc1ccc(NC(=O)CCNS(=O)(=O)c2ccc3c(c2)CCC(=O)N3)cc1	none
COc1ccc(/C(O)=C2/C(=O)C(=O)N(CCN3CCOCC3)C2c2ccccn2)cc1 (stereo not given)	PLK1 PBD inh inconclusive, Sfp PPTase inh 50µM
Cc1cccc(OCCN2C(=O)C(=O)c3cc(C)ccc32)c1	VDR inh 71µM
CC1CCN(C(=O)c2cc3ccccc3c(=O)o2)CC1	none
CN1CCN(S(=O)(=O)c2cccc(C(=O)Nc3sc4c(c3C(N)=O)CCCC4)c2)CC1	Sfp PPTase inh 56µM
Cc1ccc2nc(-c3ccc(N=Nc4cc(S(=O)(=O)O)c5ccccc5c4O)cc3)sc2c1S(=O)(=O)O	none (no result: PLK1 PBD inh, Sfp PPTase inh, 12-LOX inh)
CCOc1ccc(/C=C(\C#N)C(=O)Nc2sc3c(c2C(=O)OC)C(C(=O)OC)CC3)cc1OC (stereo not given)	VDR inh 20µM, 12-LOX inh inconclusive (no result: PLK1 PBD inh, Sfp PPTase inh)
Cc1ccc(SCc2cc(=O)c3c(=O)n(-c4ccccc4)[nH]c3[nH]2)cc1	Sfp PPTase inh 71µM, 12-LOX inh 35µM
S=C(NCc1ccccc1)Nc1cccc(Cl)c1	12-LOX inh inconclusive
COc1ccccc1N1C(=O)CC(N(O)c2ccccc2)C1=O (stereo not given)	12-LOX inh inconclusive
CCCCN(CCCC)S(=O)(=O)c1ccc(N2CCCC2=O)c([N+](=O)[O-])c1	PLK1 PBD inh 15µM, VDR inh inconclusive (no result: Sfp PPTase inh)
CC(C)c1nc2sc3c(=O)[nH]c(=S)[nH]c3c2c2c1CCC2	none (no result: PLK1 PBD inh, VDR inh, 12-LOX inh)
Cc1cccc(OCCCC(=O)Nc2ccc(S(N)(=O)=O)cc2)c1	none
Cc1ccc(C=C(C#N)C(=O)c2ccccc2)cc1	PLK1 PBD inh 1.9µM (no result: VDR inh, Sfp PPTase inh)
CN(CCC#N)C(=O)c1ccc(CNS(=O)(=O)c2ccc(F)cc2)cc1	none
CC(=O)c1cc2c(cc1NC(=O)CCn1cccc1)OCO2	Sfp PPTase inh 50µM
COc1cc(/C=C(/C#N)C(=O)c2c(Cl)cccc2Cl)cc(OC)c1	12-LOX inh 28µM (no result: PLK1 PBD inh, VDR inh, Sfp PPTase inh)
OC[C@H](O)[C@H](O)[C@@H](O)[C@@H](O)[C@@H]1SC(c2ccccc2)=NN1c1ccccc1	PLK1 PBD inh inconclusive, VDR inh 22.4µM
O=C(O)c1nc(N2CCCC2)ncc1Cl	12-LOX inh inconclusive
COc1cc2c(cc1OC)C(CNC(=O)c1ccccc1)N(C(=O)Nc1ccccc1F)CC2 (stereo not given)	none (no result: PLK1 PBD inh, VDR inh, Sfp PPTase inh)
COc1ccc(/C=C/C(=O)c2ccc(NC(=O)C34CC5CC(CC(C5)C3)C4)cc2)cc1	none (no result: PLK1 PBD inh, VDR inh, Sfp PPTase inh)
COc1cc2[nH]c(=S)nc(NC3CCCCCC3)c2cc1OC	VDR inh inconclusive
CN(C)c1ccc(C(=C2C=CC(=[N+](C)C)C=C2)c2ccc(N(C)C)cc2)cc1	VDR inh 40µM, Sfp PPTase inh 45µM!, 12-LOX inh inconclusive (no result: PLK1 PBD inh)
CCN(C(=O)COC(=O)c1cc(OC)ccc1Br)C1CCS(=O)(=O)C1 (stereo not given)	none (no result: Sfp PPTase inh)
COc1cc(-c2nc(CN3CCCN(C(=O)c4ccco4)CC3)c(C)o2)ccc1F	PLK1 PBD inh 30µM
Cc1ccc(/C=C(\CCC(=O)O)c2nc3ccccc3s2)cc1[N+](=O)[O-]	PLK1 PBD inh inconclusive
O=C1c2ccccc2C(=O)N1CCC(c1ccc(F)cc1)c1ccco1 (stereo not given)	Sfp PPTase inh 14µM
Cc1cccc[n+]1CC(=O)c1ccc([N+](=O)[O-])cc1	12-LOX inh inconclusive (no result: Sfp PPTase inh)
COc1cccc(CN2CCNC(=O)C2CC(=O)N(C)CCC2CCOCC2)c1 (stereo not given)	none
Cc1cccc(N2CCN(C(=S)c3ccc4c(c3)OCO4)CC2)c1	PLK1 PBD inh 11µM, VDR inh 79µM (no result: Sfp PPTase inh)
